The test system of one assay is Klebsiella pneumoniae. The settings on record: Concentration 32 ug.mL-1;; ASSAY_TEST Inhibition of Bacterial Growth; detection method Absorption (OD600); MEDIA CAMHB; plate type 384well; NBS; CORNING #3640; time 18 hr.
The test system of the next assay is Candida albicans. The settings on record: Concentration 32 ug.mL-1; ASSAY_TEST Inhibition of Fungal Growth; detection method Absorption (OD530).
For the next assay, the system named is Cryptococcus neoformans. As to conditions: Concentration 32 ug.mL-1; ASSAY_TEST Inhibition of Fungal Growth; detection method Resazurin; Absorption (OD600-OD570); plate type 384well; NBS; CORNING #3640. (Alamar Blue is a resazurin reagent that responds to reducing activity.)

Potency and affinity values are given separately.

What is called Inhibition is the change of the read-out against control, counted positive when it falls. For the molecule `CCc1ccc(N(Cc2cccc(C)c2)S(=O)(=O)c2cccn3c(C)nnc23)cc1`, the Inhibition is 2.32% in the assay on Klebsiella pneumoniae, 4.84% in the assay on Candida albicans and -3.55% with Cryptococcus neoformans.
As to `Cc1cc(C)c(NC(=O)CSc2nnc3c4cc(-c5ccccc5)nn4ccn23)c(C)c1`, the Inhibition is listed as 10.34% with Klebsiella pneumoniae, 10.47% in the assay on Candida albicans and -13.87% in the assay with Cryptococcus neoformans.
On to `O=C(CSc1nnc2c(=O)n(-c3ccc(F)c(F)c3)ccn12)c1cccc(Cl)c1`, for which the Inhibition is 12.31% in the assay on Klebsiella pneumoniae, 1.86% in the assay on Candida albicans and -8.13% with Cryptococcus neoformans.
Taken in the same sequence, the figures for `COc1cc(NC(=O)Cn2nc3n(CCc4ccccc4)c(=O)c4ccccc4n3c2=O)cc(OC)c1` were 10.27%, 12% and -22.83%.
Taken in the same sequence, the figures for `COc1cccc(-n2ccn3c(SCc4cccc(Cl)c4)nnc3c2=O)c1` were 8.66%, 0.25% and -7.39%.
Taken in the same sequence, the figures for `Cc1ccc(-n2ccn3c(SCC(=O)Nc4ccc5c(c4)OCCO5)nnc3c2=O)cc1C` were 9.68%, 0.14% and -6.74%.
On to `COc1ccc(N(Cc2cccc(C)c2)S(=O)(=O)c2ccc3nncn3c2)cc1`, for which the results for the Inhibition in the assay with Klebsiella pneumoniae, in the assay on Candida albicans and with Cryptococcus neoformans were -1.75%, 4.35% and -8.71%, respectively.
`O=C(Cn1nc2c(N3CCOCC3)nccn2c1=O)NCc1cc(F)cc(F)c1`: the Inhibition with Klebsiella pneumoniae was 6.28%; in the assay on Candida albicans it was 4.54%; with Cryptococcus neoformans it was -8.22%.
On to `Cc1ccc(Oc2nccn3c(=O)n(CC(=O)Nc4ccc(F)cc4F)nc23)cc1`, for which the Inhibition is 1.97% with Klebsiella pneumoniae, 0.56% in the assay with Candida albicans and -6.68% in the assay with Cryptococcus neoformans.
Taken in the same sequence, the figures for `CCOc1ccc(-n2ccn3c(SCC(=O)c4cccc(Cl)c4)nnc3c2=O)cc1` were 10.21%, 2.76% and -7.79%.
Taken in the same sequence, the figures for `O=C(CSc1nnc2c(=O)n(-c3ccc(Br)cc3)ccn12)c1c[nH]c2ccccc12` were 21.01%, 3.35% and -16.54%.
`CC(C)c1nnc2c(=O)n(CC(=O)Nc3ccc(Cl)cc3)c3ccccc3n12`: the Inhibition with Klebsiella pneumoniae is listed as 16.79%; in the assay with Candida albicans, 3.6%; in the assay on Cryptococcus neoformans it was -17.29%.
Consider `COc1ccc(CNC(=O)Cn2nc3c(Oc4cccc(C)c4C)nccn3c2=O)cc1`, for which the Inhibition is 3.56% in the assay on Klebsiella pneumoniae, -0.71% with Candida albicans and -3.17% in the assay on Cryptococcus neoformans.
Consider `Cc1ccc(NC(=O)CSc2nc3ccccc3n3cnnc23)c(C)c1`, for which the Inhibition with Klebsiella pneumoniae is given as 0.98%; in the assay on Candida albicans, 26.16%; with Cryptococcus neoformans, -16.93%.
Consider `Cc1ccc(-c2cc3c4nn(CC(=O)NCc5ccccc5)c(=O)n4ccn3n2)cc1C`, for which the Inhibition was 9.36% with Klebsiella pneumoniae, 4.46% with Candida albicans and -12.84% with Cryptococcus neoformans.
`CCOc1ccc(-n2ccn3c(SCC(=O)Nc4cccc(CC)c4)nnc3c2=O)cc1`: the Inhibition with Klebsiella pneumoniae is given as -1.92%; with Candida albicans it was 12.86%; in the assay on Cryptococcus neoformans, -9.18%.
For the molecule `C=Cc1ccc(CN(c2ccc(C(C)C)cc2)S(=O)(=O)c2cccn3cnnc23)cc1`, the Inhibition was 14.46% in the assay on Klebsiella pneumoniae, 3.5% in the assay with Candida albicans and -17.09% in the assay on Cryptococcus neoformans.
Taken in the same sequence, the figures for `COc1ccc(NC(=O)c2ccc3nn(CC(=O)N4CCN(c5ccccc5)CC4)c(=O)n3c2)cc1` were 0.73%, 1.58% and -6.91%.
Taken in the same sequence, the figures for `Cc1ccc(-c2ccc3nn(Cc4cccc(Br)c4)c(=O)n3n2)cc1C` were 14.87%, 0.19% and -18.95%.
In the case of `CC(C)(C)Sc1ccc2nn(CC(=O)N3CCN(c4ccc(F)cc4)CC3)c(=O)n2n1`, the Inhibition is 10% with Klebsiella pneumoniae, 3.9% with Candida albicans and -8.43% in the assay with Cryptococcus neoformans.
Regarding `CC(=O)c1cccc(NC(=O)CSc2nnc3ccc(C(=O)Nc4cccc(F)c4)cn23)c1`, the Inhibition in the assay on Klebsiella pneumoniae was 7.28%; in the assay on Candida albicans, 5.29%; in the assay on Cryptococcus neoformans, -6.79%.
Taken in the same sequence, the figures for `Cc1ccccc1CSc1nnc2c(=O)n(-c3ccc(F)c(F)c3)ccn12` were 9.65%, 4.14% and -9.1%.
As for `O=C(CSc1nnc2c(=O)n(-c3ccc(F)cc3)ccn12)N1CCN(c2ccccc2F)CC1`, the Inhibition in the assay on Klebsiella pneumoniae was -3.8%; in the assay with Candida albicans, 5.18%; with Cryptococcus neoformans, -7.82%.
Taken in the same sequence, the figures for `CC(=O)c1ccc(NC(=O)Cn2nc3c4cc(-c5ccc(Cl)cc5)nn4ccn3c2=O)cc1` were 16.61%, 29.09% and -18.84%.
Taken in the same sequence, the figures for `Cc1cccc(-c2nc(CSc3nc4ccccc4n4c(C(C)C)nnc34)c(C)o2)c1` were 12.8%, 8.07% and -24.07%.
Take `COc1ccc(NC(=O)Cn2nc3c(N4CCOCC4)nccn3c2=O)cc1Cl`: the Inhibition in the assay with Klebsiella pneumoniae was -0.16%; in the assay on Candida albicans, 2.64%; with Cryptococcus neoformans, -7.27%.
In the case of `O=C(Cn1nc2c3c4c(sc3ncn2c1=O)CCCC4)NCCc1ccc(Cl)cc1`, the Inhibition in the assay with Klebsiella pneumoniae is 9.47%; in the assay with Candida albicans, 7.92%; in the assay with Cryptococcus neoformans, -14.7%.
Consider `COc1ccc(N(Cc2cccc(F)c2)S(=O)(=O)c2ccc3nncn3c2)cc1`, for which the Inhibition with Klebsiella pneumoniae is 25.01%; in the assay with Candida albicans, 3.57%; in the assay with Cryptococcus neoformans it was -1.54%.
In the case of `Cc1ccc(CNC(=O)Cn2nc3c(Sc4cccc(F)c4)nccn3c2=O)cc1`, the Inhibition was -2.32% in the assay with Klebsiella pneumoniae, 4.04% with Candida albicans and -11.39% in the assay with Cryptococcus neoformans.
Taken in the same sequence, the figures for `COc1cccc(Sc2nc3ccccc3n3c(=O)n(CC(=O)Nc4cc(C)cc(C)c4)nc23)c1` were 4.15%, 5.74% and -11.67%.
On to `O=C(CCc1nnc2c(N3CCCCC3)nc3ccccc3n12)NCc1ccc(F)cc1`, for which the Inhibition is listed as 6.52% in the assay with Klebsiella pneumoniae, 8.78% in the assay on Candida albicans and -23.71% in the assay on Cryptococcus neoformans.
Taken in the same sequence, the figures for `CCCCn1c(=O)c2sccc2n2c(=O)n(CC(=O)N3CCC(Cc4ccccc4)CC3)nc12` were 0.07%, -1.21% and -0.28%.
On to `Cc1cccc(C)c1NC(=O)CSc1nnc2c3cc(-c4ccc(F)cc4)nn3ccn12`, for which the figures for the Inhibition with Klebsiella pneumoniae, with Candida albicans and in the assay on Cryptococcus neoformans were -6.3%, 4.52% and -11.19%, respectively.
Taken in the same sequence, the figures for `CC(C)NC(=O)Cn1nc2nc(Nc3ccc(F)cc3)ccn2c1=O` were 12.23%, 2.08% and -10.27%.
Taken in the same sequence, the figures for `Cc1[nH]c2ccccc2c1C(=O)CSc1nnc2c(=O)n(-c3ccc(Br)cc3)ccn12` were 4.84%, 1.31% and -12.52%.
For the molecule `CCc1nnc2c(S(=O)(=O)N(Cc3cccc(Cl)c3)c3ccccc3)cccn12`, the Inhibition is -7.54% in the assay on Klebsiella pneumoniae, 2.13% in the assay with Candida albicans and -7.64% in the assay with Cryptococcus neoformans.
Consider `O=c1c2nnc(SCc3ccccc3F)n2ccn1-c1ccc(F)cc1`, for which the Inhibition was -2.87% in the assay with Klebsiella pneumoniae, 2.17% in the assay with Candida albicans and -5.92% in the assay on Cryptococcus neoformans.
Taken in the same sequence, the figures for `CSc1ccc(CNC(=O)Cn2nc3c(Oc4ccccc4)nccn3c2=O)cc1` were 13.75%, 0.62% and -8.38%.
Taken in the same sequence, the figures for `CCCCN(CC)C(=O)CSc1nnc2c(=O)n(Cc3ccccc3F)ccn12` were 7.9%, 2.5% and -19.25%.
Taken in the same sequence, the figures for `COc1ccccc1NC(=O)CSc1nnc2c(=O)n(-c3ccc(C)c(C)c3)ccn12` were 7.95%, 1.21% and -7.82%.
Take `COc1ccc(CN(c2cc(C)cc(C)c2)S(=O)(=O)c2cccn3cnnc23)cc1F`: the Inhibition in the assay on Klebsiella pneumoniae is on record as -0.72%; in the assay on Candida albicans, 0.54%; in the assay on Cryptococcus neoformans, -10.15%.
With `COc1cc(NC(=O)Cn2nc3ccc(SC(C)(C)C)nn3c2=O)cc(OC)c1OC`, the figures for the Inhibition with Klebsiella pneumoniae, in the assay with Candida albicans and in the assay on Cryptococcus neoformans were 14.77%, 0.63% and -18.78%, respectively.
Taken in the same sequence, the figures for `CCOC(=O)c1ccccc1NC(=O)Cn1nc2c3sc(N4CCCC4)nc3ncn2c1=O` were 9.28%, 9.32% and -6%.
Taken in the same sequence, the figures for `Cc1ccc(-c2ccc3nn(CC(=O)Nc4cccc(Cl)c4)c(=O)n3n2)cc1C` were 4.06%, 0.61% and -15.53%.
Taken in the same sequence, the figures for `CCc1ccccc1NC(=O)Cn1nc2n(CCC(C)C)c(=O)c3sccc3n2c1=O` were 0.67%, 8.44% and -17.68%.
With `CCC(Sc1nnc2c(=O)n(-c3ccccc3)ccn12)C(=O)Nc1cc(F)ccc1F` (stereo not drawn), the Inhibition in the assay on Klebsiella pneumoniae is on record as 10.28%; in the assay on Candida albicans, 0.38%; in the assay with Cryptococcus neoformans, -17.31%.
For the molecule `O=C(CSc1nnc2c(=O)n(-c3ccc(F)c(F)c3)ccn12)c1c[nH]c2ccccc12`, the Inhibition with Klebsiella pneumoniae is 5.97%; in the assay on Candida albicans, 22.97%; with Cryptococcus neoformans it was -8.04%.
For `COc1ccc(-c2cc3c4nnc(SCC(=O)NCc5ccc(C)cc5)n4ccn3n2)cc1`, the Inhibition with Klebsiella pneumoniae is 7.85%; with Candida albicans it was 1.56%; in the assay with Cryptococcus neoformans, -10.46%.
In the case of `COc1ccc(NC(=O)Cn2nc3c(SC4CCCCC4)nccn3c2=O)cc1`, the values for the Inhibition in the assay on Klebsiella pneumoniae, in the assay on Candida albicans and in the assay with Cryptococcus neoformans were 11.17%, 6.08% and -26.97%, respectively.
On to `CCCN(C)c1nccn2c(=O)n(CC(=O)Nc3cccc(C(C)=O)c3)nc12`, for which the Inhibition in the assay on Klebsiella pneumoniae is 4.82%; in the assay on Candida albicans, 2.07%; in the assay with Cryptococcus neoformans, -8.37%.
Regarding `COc1ccc(CNC(=O)Cn2nc3c(SC4CCCCC4)nccn3c2=O)cc1`, the Inhibition with Klebsiella pneumoniae was 14.45%; in the assay with Candida albicans, 17.79%; in the assay on Cryptococcus neoformans it was -15.36%.
In the case of `O=c1c2nnc(SCc3cccc(F)c3)n2ccn1-c1ccc(Br)cc1`, the Inhibition with Klebsiella pneumoniae is reported as 8.43%; in the assay on Candida albicans, 4.16%; in the assay with Cryptococcus neoformans, -10.68%.
Taken in the same sequence, the figures for `CCc1nnc2c(SCC(=O)Nc3ccccc3Br)nc3ccccc3n12` were 11.72%, 2.39% and -22.99%.
Taken in the same sequence, the figures for `COc1ccc(-c2cc3c4nn(CC(=O)Nc5cc(C)ccc5OC)c(=O)n4ccn3n2)cc1` were 8.5%, 13.11% and -15.79%.
Taken in the same sequence, the figures for `Cc1nnc2c(=O)n(CC(=O)Nc3ccc(Cl)cc3F)c3ccccc3n12` were 7.95%, 0.4% and -18.26%.
As to `COc1ccc(NC(=O)CSc2nc3ccccc3n3c(C(C)C)nnc23)cc1Cl`, the Inhibition in the assay on Klebsiella pneumoniae is given as 5.17%; in the assay on Candida albicans it was 1.87%; in the assay with Cryptococcus neoformans it was -6.36%.
Taken in the same sequence, the figures for `Cc1ccccc1CSc1nnc2c(=O)n(-c3ccc(Br)cc3)ccn12` were 3.65%, 15.24% and -9.13%.
Regarding `COc1ccc(NC(=O)Cn2nc3nc(N4CCOCC4)ccn3c2=O)cc1F`, the Inhibition with Klebsiella pneumoniae is reported as 8.85%; in the assay with Candida albicans, 5.37%; in the assay on Cryptococcus neoformans it was -8.95%.
For `CCOc1ccccc1NC(=O)Cn1c(=O)c2nnc(C(C)C)n2c2ccccc21`, the Inhibition was 4.41% with Klebsiella pneumoniae, 1.06% in the assay on Candida albicans and -2.8% with Cryptococcus neoformans.
With `C=Cc1ccc(CSc2nnc3c(=O)n(-c4cccc(OC)c4)ccn23)cc1`, the Inhibition with Klebsiella pneumoniae was 9.99%; with Candida albicans, 4.25%; in the assay with Cryptococcus neoformans it was -2.41%.
Taken in the same sequence, the figures for `CCOC(=O)c1cccc(NC(=O)CSc2nc3ccccc3n3c(C(C)C)nnc23)c1` were 16.4%, 0.96% and -15.16%.

(Values after ChEMBL document CHEMBL4513146, “CO-ADD screening of Karazin Kharkiv National University (Ukraine) compounds”.)
